The assay relates to P. falciparum stage V gametocytes. Also noted: BacTiter-Glo ATP luminescence viability of purified stage V gametocytes in 384-well plates, per cent inhibition versus DMSO. To be noted: 48 h, 5 µM, inhibitor.

Where two headings read alike, the source gives them in different places. Among all 13,000 compounds or so, about 3,200 (25%) showed an effect of 50% or more. The list shows a part of the results.

As usually defined, the % Inhibition is the change of the read-out against control, counted positive when it falls.

Regarding `CCC(CC)C(CC(=O)NC(C)(C)CCc1ccccc1OC)Nc1ccc(C#N)c2ccccc12` (stereo not shown) [TCMDC-132308], the “% Inhibition” value is 3.423%. Same read-out and setting: in the case of `CC(C)Sc1nc2c(c(=O)n1Cc1ccco1)C1(CCCC1)Cc1ccccc1-2` [TCMDC-125844] it was 9.662%.

On to `NC(=O)c1ccc(C(=O)Nc2cccc(-c3cccc(-c4nc5ccc(C(F)(F)F)cc5[nH]4)c3)c2)cc1` [TCMDC-132191], for which the “% Inhibition” value is recorded as 5.838%. Same read-out and setting: then `Cc1cccc2[nH]c(-c3cccc(-c4cccc(NC(=O)c5cn(C)c(=O)n5C)c4)c3)nc12` [TCMDC-137137], with -10.73%; and `CCCNC(=O)C1CCN(C(c2ccc(Cl)cc2)c2ccc(Cl)cc2)CC1` [TCMDC-135518], with 16.22%. For the compound `COc1ccc(NC(C)C(=O)Nc2ccc(Br)cc2)cc1S(=O)(=O)N1CCCCC1` (stereo not drawn) [TCMDC-125032], the “% Inhibition” value is -25.53%.

On to `O=C(Cc1c[nH]cn1)Nc1ccc(-c2ccc(-c3nc4cc(C(F)(F)F)ccc4[nH]3)s2)cc1` [TCMDC-136944], for which the “% Inhibition” value is -5.397%. `Cc1[nH]c(C)c(-c2ccc(S(=O)(=O)c3ccc(Cl)cc3)cc2)c(=O)c1Br` [TCMDC-137414]: the “% Inhibition” value is reported as 77.4%. Still for that read-out and setting: in the case of `Clc1ccc(Nc2nc(NCc3ccccc3)nc(N/N=C/c3ccccn3)n2)cc1` [TCMDC-138557] it was 107.3%. Turning to `CC(C)CCNC(=O)C1Cc2c([nH]c3ccc(Br)cc23)C2(CCN(Cc3ccccc3)CC2)N1` (stereo not shown) [TCMDC-141178], the “% Inhibition” value was determined as 102.8%.

`O=S(=O)(NCCN1CCCC1)c1ccc(-c2ccc(CNCc3ccc(F)cc3)cc2)cc1` [TCMDC-132280]: the “% Inhibition” value is reported as 62.82%. On the same count and under the same terms, then `CC(=O)C1(c2ccccc2)CCN(CCC2(c3ccc(Cl)c(Cl)c3)CN(C(=O)C3CCCCC3)CCO2)CC1` (stereo not shown) [TCMDC-135326], with -73.48%; and `COc1ccc(CCNC(=O)c2cc(C)ccc2O)cc1-c1ccc(C(C)(C)C)cc1` [TCMDC-136184], with 6.315%; and `Cc1cccc(Cn2nc(-c3ccccc3)c(N3CCCCC3)cc2=O)c1` [TCMDC-125526], with -20.8%. Same read-out and setting: in the case of `c1ccc(CNc2nc(NCCc3cnc[nH]3)nc(N3CCCC4CCCCC43)n2)cc1` (stereo not shown) [TCMDC-139742] it was 0.6761%; in that of `O=C(O)C(F)(F)F.c1cc(-c2ccc(CN3CCN(c4ccncc4)CC3)cc2)cc(-c2nc3ccccc3[nH]2)c1` [TCMDC-132556], 5.696%. Still for that read-out and setting: in the case of `O=c1c2ccc(Sc3ccccn3)cc2n(-c2ccccc2)c2cc(Sc3ccccn3)ccc12` [TCMDC-137528] it was 7.065%; in that of `N[C@@H](CCN1CCC(c2cccc(O)c2)CC1)Cc1ccc(F)c(F)c1` [TCMDC-132126], -7.47%; in that of `CN1CCC(c2csc3ccc(NC(=O)Nc4ccc(-c5ccncc5)c5ccccc45)cc23)CC1` [TCMDC-139229], 21.21%. For the compound `CCc1c(CCNCCCCCCNCCc2ccc(OC)c(OC)c2C)ccc(OC)c1OC` [TCMDC-132051], the “% Inhibition” value worked out at 107.2%. With `CCOC(=O)CCc1cc(F)c(F)c(OC[C@H](O)CNC(C)(C)C(O)c2ccc3ccccc3c2)c1` (stereo partly shown) [TCMDC-141731], the “% Inhibition” value is recorded as -25.49%. Consider `CC(C)c1ccc(NC(=O)c2ccc(C(=O)NC3CCN(CC4CCCCC4)CC3)cc2)cc1` [TCMDC-136750], for which the “% Inhibition” value is on record as -11.44%. On the same count and under the same terms, then `CCOc1cc(C)ccc1C1CCN(CCCCNC(=O)c2ccc(-c3ccc(C(F)(F)F)cn3)cc2)CC1` [TCMDC-138535], with 16.24%; and `Cc1nc2c(s1)c(=O)cc(CCc1cccc(F)c1F)n2CC(=O)N(Cc1ccc(-c2ccc(C(F)(F)F)cc2)cc1)C1CCN(C(C)C)CC1` [TCMDC-141264], with 113.7%; and `CCOc1ccc2nc(C)cc(NN=Cc3cccnc3)c2c1` [TCMDC-142047], with 3.839%. Take `Cc1ccc(C2CCN(CCCCNC(=O)c3ccc(NC(=O)c4ccc(Cl)cc4)cc3)CC2)c(C)c1` [TCMDC-138354]: the “% Inhibition” value amounted to 9.967%. The same measure, in the same setting: in the case of `COc1c(C2CCN(CCCCNC(=O)c3ccc(-c4ccc(Cl)cc4)c(OCC(N)=O)c3)CC2)ccc2c1CCCC2` [TCMDC-134373] it was 13.03%. Still for that read-out and setting: in the case of `Cc1cccc2[nH]c(-c3cccc(-c4cccc(NC(=O)c5cnn6cccnc56)c4)c3)nc12` [TCMDC-136867] it was -0.6551%; in that of `CO/C(=C\C=C\c1cc2cc(Cl)c(Cl)cc2[nH]1)C(=O)NCCCNC12CC3CC(CC(C3)C1)C2` [TCMDC-139077], 103%. Same read-out and setting: in the case of `OC(CNC12CC3CC(CC(C3)C1)C2)c1cccc(C(F)(F)F)c1` (stereo not shown) [TCMDC-131509] it was -56.01%; in that of `O=C(Nc1ccc(OC2CCN(Cc3ccc(F)cc3)CC2)c(Cl)c1)c1ccsc1` [TCMDC-133745], -5.727%. `COc1cccc(Nc2nccc(NCC(O)c3ccc(C(F)(F)F)cc3)n2)c1` (stereo not shown) [TCMDC-136594]: the “% Inhibition” value is on record as -17.97%. Same read-out and setting: then `CNC(=O)C(C)N(c1ccc(Cl)cc1)c1nc(C(C)(C)C)cs1` (stereo not drawn) [TCMDC-125380], with 52.18%. The same measure, in the same setting: in the case of `CCCc1ccc(-c2csc(NC(=O)c3ccc([N+](=O)[O-])o3)n2)cc1` [TCMDC-125314] it was 1.071%. On the same count and under the same terms, in the case of `CC(C)(C)c1ccc(CN2CCCCC(NC(=O)c3cc(-c4ccccc4F)cs3)C2)cc1` (stereo not shown) [TCMDC-134465] it was 82.77%; in that of `O=C(NCCc1ccc(F)cc1)c1ccc(N2CCN(c3ccncc3)CC2)nc1` [TCMDC-134585], 1.059%; in that of `CC(C)CCNCC(O)Cn1c2ccc(Cl)cc2c2cc(Cl)ccc21` (stereo not drawn) [TCMDC-125673], 69.1%. Regarding `CC(C)(C)c1ccc(CNC(=O)c2ccc(-c3nc4ccc(Cl)cc4[nH]3)cc2)cc1` [TCMDC-140442], the “% Inhibition” value is 5.243%.

As to `CCCC(C)c1cnc2nc(N)nc(N)c2c1C` (stereo not drawn) [TCMDC-137924], the “% Inhibition” value amounted to 4.639%.

Turning to `CC(=O)Nc1ncc(C(=O)Nc2cccc(-c3cccc(-c4nc5ccc(F)cc5[nH]4)c3)c2)s1` [TCMDC-136914], the “% Inhibition” value was found to be -0.106%. As to `CN(C)Cc1ccc(CNC2CCN(Cc3ccccc3Cl)CC2)cc1` [TCMDC-141671], the “% Inhibition” value is given as -2.208%.

On to `O=C(NCCc1ccccc1)[C@H](Cc1ccccc1)Nc1ccnc(NCC2CCCCC2)n1` [TCMDC-134711], for which the “% Inhibition” value is listed as 29.07%. Same read-out and setting: in the case of `CN(C)CCOc1cc(NC(=O)Nc2ccc(-c3ccccc3)cc2Cl)ccc1I` [TCMDC-139140] it was -41.53%; in that of `c1ccc(Oc2cccc(Nc3ccnc4ccccc34)c2)cc1` [TCMDC-137251], 14.27%; in that of `N#Cc1cc(C(=O)Nc2ccccc2)c(N)nc1SCC(=O)NC(c1ccccc1)c1cccs1` (stereo not drawn) [TCMDC-124880], -24.84%. The same measure, in the same setting: in the case of `COc1ccc(Nc2nc(N)c3cc(OC)c(OC)cc3n2)cc1OC.Cl` [TCMDC-131881] it was -0.9625%. Consider `CN1CCN(S(=O)(=O)c2ccc3nccc(Nc4ccc(Oc5ccccc5)cc4)c3c2)CC1` [TCMDC-138691], for which the “% Inhibition” value is -22.54%. The same measure, in the same setting: then `COc1ccc(CNC(=O)c2cnc3c(O)cccc3c2Nc2cccc(NC(=O)c3ccc(-c4ccccc4)cc3)c2)cc1.O=C(O)C(F)(F)F` [TCMDC-139611], with 77.42%; and `Cc1[nH]c(C)c(-c2ccc(/C=C/c3ccccn3)cc2)c(=O)c1Cl` [TCMDC-135787], with 58.19%.

With `COc1cc(F)c2nccc([C@@H](O)CN3CCC(NCc4ccc5c(n4)NC(=O)CS5)CC3)c2c1` [TCMDC-141566], the “% Inhibition” value is recorded as 6.174%.

As to `Cn1ncc2ccc(Nc3nccc(-c4ccc5c(c4)c(N)nn5C)n3)cc21` [TCMDC-137049], the “% Inhibition” value was determined as 80.69%. Turning to `C=C[C@]1(C)C[C@@H](OC(=O)NC(=O)CCCS(=O)(=O)c2nnc(C)s2)[C@]2(C)[C@H](C)CC[C@]3(CCC(=O)[C@H]32)[C@@H](C)[C@@H]1O` [TCMDC-140927], the “% Inhibition” value was 24.97%. The same measure, in the same setting: then `O=C(Nc1cccc(N2CCC(NCc3cnn(-c4cccc(F)c4)c3)CC2)c1)c1ccncc1` [TCMDC-124666], with 1.522%; and `Oc1cccc(CNCCCN(Cc2ccccc2)c2ccccc2)c1` [TCMDC-137875], with 12.29%.

On to `O=C(Nc1cccc(F)c1)N(Cc1ccc(-c2ccc(CN3CCNCC3)cc2)cc1)C1CCN(Cc2ccccc2)CC1` [TCMDC-139654], for which the “% Inhibition” value is 96.89%. The same measure, in the same setting: in the case of `O=C(CSc1nccn1Cc1ccco1)Nc1cc(C(F)(F)F)ccc1Cl` [TCMDC-125134] it was 10.58%; in that of `Cc1ncccc1-c1cccc2c(NC(=O)Nc3ccc4nccc(N5CCN(C)CC5)c4c3)cccc12` [TCMDC-139369], -6.373%; in that of `NC(N)=Nc1ccc(OCCCCCOc2ccc(N=C(N)N)cc2)cc1` [TCMDC-137482], 39.96%. The same measure, in the same setting: then `Cc1cnc(Nc2cccnc2)nc1Nc1ccccc1C(=O)NC(C)C` [TCMDC-134207], with 8.943%; and `NC(=NCCc1ccc(Cl)c(Cl)c1)c1ccc2ccccc2c1` [TCMDC-137525], with 0.5254%; and `COCCN(C)c1ccc(C(=O)Nc2ccccc2)cc1NS(=O)(=O)Cc1ccccc1` [TCMDC-134575], with 41.39%. Still for that read-out and setting: in the case of `CC(C)NCc1ccc(-c2ccc(-c3nc4ccc(F)cc4[nH]3)cc2)cc1` [TCMDC-132740] it was 14.26%. Regarding `CCCOc1cc(OCCC)cc(-c2ccc(C(=O)Nc3ccc4ccc(C)nc4c3)c(=O)[nH]2)c1` [TCMDC-141499], the “% Inhibition” value was found to be 82.34%. The same measure, in the same setting: in the case of `Cc1cc(N2CCCC2)nc(Nc2ccc(NC(=O)CC(C)C)cc2)n1` [TCMDC-124715] it was 12.42%. For `COc1ccc(-c2cccc(NC(=O)c3ccc(Cl)cc3)c2)cc1CN1CCNCC1` [TCMDC-132601], the “% Inhibition” value is on record as 95.75%. Same read-out and setting: in the case of `COc1ccc(NC(=O)[C@H](Cc2ccccc2)Nc2cc(C)nc(NCCc3cccs3)n2)cc1` [TCMDC-134873] it was 39.58%; in that of `CCOc1ccc(C=CC(=O)Nc2ccc3nc(N4CCOCC4)cc(C)c3c2)cc1OC` [TCMDC-124420], -58.06%. On to `N#Cc1ccc2c(c1)CN(CC[C@H]1CC[C@H](NC(=O)/C=C/c3c[nH]c4ccccc34)CC1)CC2` [TCMDC-139133], for which, for the setting “% Inhibition”, the “% Inhibition” value was determined as 11.83%. As for `O=c1cc(NCCCNCc2sc(Br)c(Br)c2Br)[nH]c2ccccc12` [TCMDC-139647], the “% Inhibition” value is given as -5.668%. Same read-out and setting: in the case of `CN1CCC(N(Cc2ccc(-c3ccc(C(F)(F)F)cc3)nc2)C(=O)Cn2c(CCc3cccc(F)c3F)cc(=O)c3ccccc32)CC1` [TCMDC-141407] it was 27.49%. As to `Cc1cc(N)nc2cc(CNCCc3ccccc3Br)ccc12` [TCMDC-138095], the “% Inhibition” value is reported as 22.25%. The same measure, in the same setting: in the case of `CNCCNCc1cccc(-c2ccc(-c3nc4c(C)cccc4[nH]3)cc2)c1` [TCMDC-132831] it was 94.01%; in that of `CCc1ccc(CN2CCC(CN(C(=O)c3ccccc3)c3ccc(Cl)cc3)CC2)cc1` [TCMDC-135382], 136.1%; in that of `COc1ccc2nc3cc(Cl)ccc3c(NCCN3CCN(C)CC3)c2c1` [TCMDC-137476], 105%.

For `CN1CCC[C@H]1COc1ccc(CN2CC[C@H](NC(=O)c3ccc(Cl)c(Cl)c3)C2)c2ccccc12` [TCMDC-140270], the “% Inhibition” value is 22.59%. With `CN1CCOc2ccc(Nc3nnc(-c4cccc(-c5cccnc5)c4)o3)cc2C1` [TCMDC-134278], the “% Inhibition” value is -13.91%.
